Assay results: PubChem BioAssay (Tox21)
Where “and” joins values, the source holds several entries; their conditions need not be identical. Identical values can stand only once. Inconclusive results are not listed. Calls of active or inactive are those of the source. The call rests on the fitted dose curve; in most records, active means well fitted curve in the direction sought with a large enough effect in the repeat runs; inconclusive means weak or mixed curves; inactive means no such curve, though single readings can be large; an effect the other way counts as inactive or inconclusive.

Key:
[1] = qHTS RealTime-Glo MT Cell Viability Assay in HEK293 cells - 16 hour (AID 1224872); conditions: RealTime-Glo luminescence; series mostly up to 76.8 µM; further: nearly all actives have a fitted effect of over 50% in size; further: potency means the concentration at half of the fitted maximal effect
Summary of the method: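 Viability tracked continuously by luminescence as live cells reduce a prosubstrate for NanoLuc; HEK293 cells preincubated 5 h, compound-treated at 37 C, and read at 0, 8, 16, 24, 32 and 40 h.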

[2] = qHTS RealTime-Glo MT Cell Viability Assay in HepG2 cells - 8 hour (AID 1224873); conditions: RealTime-Glo luminescence; series mostly up to 76.8 µM; further: nearly all actives have a fitted effect of over 55% in size; further: potency means the concentration at half of the fitted maximal effect
Summary of the method: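 HepG2 cells (600/well) mixed with RealTime-Glo MT reagent, settled 5 h at 37 C/5% CO2 before compound addition. Nonlytic NanoLuc luminescence from viable-cell prosubstrate reduction read repeatedly during 40 h treatment at 37 C.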

[3] = qHTS RealTime-Glo MT Cell Viability Assay in HEK293 cells - 40 hour (AID 1224874); conditions: RealTime-Glo luminescence; max response: stronger effect = lower value; further: nearly all actives have a fitted effect of over 50% in size; further: potency means the concentration at half of the fitted maximal effect
Summary of the method: (§1)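 Measured as luminescence from the same continuously cultured HEK293 wells at successive time points (0, 8, 16, 24, 32, 40 h) after compound addition. Reagent present from seeding; dosing at 5 h; incubation 37 C.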

[4] = A CellTox Green Cytotoxicity Assay to monitor cytotoxicity in HEK293 cells - 24 hour (AID 1224875); conditions: CellTox Green fluorescence; series mostly up to 76.8 µM; further: nearly all actives have a fitted effect of over 45% in size; further: potency means the concentration at half of the fitted maximal effect
Summary of the method: (§2)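 Homogeneous no-lysis format: HEK293 cell suspension mixed with CellTox Green reagent, seeded, incubated 5 h at 37 C/5% CO2, then dosed by pintool with compound in DMSO.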

[5] = A CellTox Green Cytotoxicity Assay to monitor cytotoxicity in HepG2 cells - 16 hour (AID 1224876); conditions: CellTox Green fluorescence; series mostly up to 76.8 µM; further: nearly all actives have a fitted effect of over 45% in size; further: potency means the concentration at half of the fitted maximal effect
Summary of the method: (§3)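 Fluorescent DNA-binding dye, 600 HepG2 cells/well, 5 h preincubation then compound in DMSO; same plates read at 0–40 h, 37 C.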

[6] = qHTS RealTime-Glo MT Cell Viability Assay in HepG2 cells - 32 hour (AID 1224877); conditions: RealTime-Glo luminescence; series mostly up to 76.8 µM; further: nearly all actives have a fitted effect of over 55% in size; further: potency means the concentration at half of the fitted maximal effect
Summary of the method: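 Viability was tracked continuously by NanoLuc luminescence from prosubstrate reduced by living HepG2 cells, at successive time points over 40 h of compound exposure. Cells with reagent were preincubated 5 h at 37 °C before compound addition.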

[7] = A CellTox Green Cytotoxicity Assay to monitor cytotoxicity in HepG2 cells - 24 hour (AID 1224878); conditions: CellTox Green fluorescence; series mostly up to 76.8 µM; further: nearly all actives have a fitted effect of over 45% in size; further: potency means the concentration at half of the fitted maximal effect
Summary of the method: as §3

[8] = A CellTox Green Cytotoxicity Assay to monitor cytotoxicity in HepG2 cells - 40 hour (AID 1224879); conditions: CellTox Green fluorescence; series mostly up to 76.8 µM; further: nearly all actives have a fitted effect of over 40% in size; further: potency means the concentration at half of the fitted maximal effect
Summary of the method: as §3

[9] = qHTS RealTime-Glo MT Cell Viability Assay in HEK293 cells - 0 hour (AID 1224880); conditions: RealTime-Glo luminescence; series mostly up to 76.8 µM; further: top concentration of the series differs between compounds; nearly all actives have a fitted effect of over 45% in size
Summary of the method: as §1

[10] = A CellTox Green Cytotoxicity Assay to monitor cytotoxicity in HEK293 cells - 32 hour (AID 1224881); conditions: CellTox Green fluorescence; series mostly up to 76.8 µM; further: nearly all actives have a fitted effect of over 40% in size; further: potency means the concentration at half of the fitted maximal effect
Summary of the method: as §2
On the % scale 0 is the no-effect control and ±100 the full control effect.

O=[N+]([O-])c1ccc(F)c(Cl)c1
inactive: Potency [1] | Potency [2] | max response [3] 14.6% | Potency [4] | Potency [5] | Potency [6] | Potency [7] | Potency [8] | Potency [9] | Potency [10]

CCC(CC)C(C)CCOC(C)=O (configuration not stated)
inactive: Potency [1] | Potency [2] | max response [3] 20.3% | Potency [4] | Potency [5] | Potency [6] | Potency [7] | Potency [8] | Potency [9] | Potency [10]

Nc1nc(N)nc(-c2cc(Cl)ccc2Cl)n1
inactive: Potency [1] | Potency [2] | max response [3] 3.58% | Potency [4] | Potency [5] | Potency [6] | Potency [7] | Potency [8] | Potency [9] | Potency [10]

CCC(CC)(CC(=O)Nc1cccc(/C=C/c2nc(C3CCC3)cs2)c1)C(=O)O
inactive: Potency [1] | Potency [2] | max response [3] -19.8% | Potency [4] | Potency [5] | Potency [6] | Potency [7] | Potency [8] | Potency [10]

O=C(O)Cc1ccc2c(c1)C(=O)c1ccccc1CO2
inactive: Potency [1] | Potency [2] | max response [3] 1.5% | Potency [4] | Potency [5] | Potency [6] | Potency [7] | Potency [8] | Potency [9] | Potency [10]

CC(=O)c1ccc(C(C)=O)cc1
inactive: Potency [1] | Potency [2] | max response [3] -3.34% | Potency [4] | Potency [5] | Potency [6] | Potency [7] | Potency [8] | Potency [9] | Potency [10]

CC(C)CCCCCOC(=O)CCS
inactive: Potency [1] | Potency [2] | max response [3] 0.648% | Potency [4] | Potency [5] | Potency [6] | Potency [7] | Potency [8] | Potency [9] | Potency [10]

CCCCC/C=C\C/C=C\CCCCCCCC(=O)O
inactive: Potency [1] | Potency [2] | max response [3] 6.43% and 5.51% | Potency [4] | Potency [5] | Potency [6] | Potency [7] | Potency [8] | Potency [9] | Potency [10]

ClCCl
inactive: Potency [1] | Potency [2] | max response [3] 10.5% | Potency [4] | Potency [5] | Potency [6] | Potency [7] | Potency [8] | Potency [9] | Potency [10]

c1ccsc1
inactive: Potency [1] | Potency [2] | max response [3] -2.24% | Potency [4] | Potency [5] | Potency [6] | Potency [7] | Potency [8] | Potency [9] | Potency [10]

CN1CCN2c3ccccc3Cc3ccccc3C2C1 (configuration not stated)
inactive: Potency [1] | Potency [2] | max response [3] -5.98% | Potency [4] | Potency [5] | Potency [6] | Potency [10]

C=CC(C)(CCC=C(C)C)OC=O (configuration not stated)
inactive: Potency [1] | Potency [2] | max response [3] 5.29% | Potency [4] | Potency [5] | Potency [6] | Potency [7] | Potency [8] | Potency [9] | Potency [10]

Cc1c(C)c([N+](=O)[O-])c(C(C)(C)C)c([N+](=O)[O-])c1C
inactive: Potency [1] | Potency [2] | max response [3] -0.27% | Potency [4] | Potency [5] | Potency [6] | Potency [7] | Potency [8] | Potency [9] | Potency [10]

CCc1cccc(CC)c1NC(=O)CN(CC(=O)O)CC(=O)O
inactive: Potency [1] | Potency [2] | max response [3] 1.69% | Potency [4] | Potency [5] | Potency [6] | Potency [7] | Potency [8] | Potency [9] | Potency [10]

O=C(O)c1cc(N=Nc2ccc([N+](=O)[O-])cc2)ccc1O
inactive: Potency [1] | Potency [2] | max response [3] -17% | Potency [4] | Potency [5] | Potency [6] | Potency [7] | Potency [8] | Potency [10]

CC(C)(C)c1ccc(C(O)CCCN2CCC(C(O)(c3ccccc3)c3ccccc3)CC2)cc1 (configuration not stated)
active: Potency [1] 6.74 µM | Potency [2] 10.7 µM | Potency [3] 4.77 µM | Potency [4] 9.52 µM | Potency [5] 10.7 µM | Potency [6] 5.35 µM | Potency [7] 8.49 µM | Potency [8] 5.35 µM | Potency [10] 8.49 µM

C#Cc1ccc(-c2ccccc2F)cc1
inactive: Potency [1] | Potency [2] | max response [3] 5.33% | Potency [4] | Potency [5] | Potency [6] | Potency [7] | Potency [9] | Potency [10]

CCCCCCC1CCCC(=O)O1 (configuration not stated)
inactive: Potency [1] | Potency [2] | max response [3] 3.13% | Potency [4] | Potency [5] | Potency [6] | Potency [7] | Potency [8] | Potency [9] | Potency [10]

Cc1nc(-c2ccc(Cl)cc2)oc1COC(C)(C)C(=O)O
inactive: Potency [1] | Potency [2] | max response [3] 0.172% | Potency [4] | Potency [5] | Potency [6] | Potency [7] | Potency [8] | Potency [9] | Potency [10]

CCCCNS(=O)(=O)c1ccc(C)cc1
inactive: Potency [1] | Potency [2] | max response [3] -16.6% | Potency [4] | Potency [5] | Potency [6] | Potency [9] | Potency [10]
active: Potency [7] 6.16 µM

Nc1ccc(C(=O)O)c(O)c1
inactive: Potency [1] | Potency [2] | max response [3] -4.05% | Potency [4] | Potency [5] | Potency [6] | Potency [9] | Potency [10]

O=C(O)c1cc(=O)c2ccccc2o1
inactive: Potency [1] | Potency [2] | max response [3] 1.84% | Potency [4] | Potency [5] | Potency [6] | Potency [7] | Potency [8] | Potency [9] | Potency [10]

O=c1c(O)c(-c2ccc(O)cc2O)oc2cc(O)cc(O)c12
inactive: Potency [1] | Potency [2] | max response [3] 7.77% | Potency [4] | Potency [6] | Potency [9] | Potency [10]
